The first assay concerns the target SIRPD. In words: pooled miR-30 sensor sort-seq; sequence = guide strand. Particulars: shRNA.
In turn, TTGTAGATTAATTTCCGGTTTG returned a sensor-assay potency score (higher = more potent) of -0.577.
Take TTAATTTCCGGTTTGGCCCTGT: the sensor-assay potency score (higher = more potent) was 0.897.
On the same count and under the same terms, to AAATTGTAGATTAATTTCCGGT belongs -0.422; to TACTCCTTGATAGCTCTTCCTT, -0.857; to TGAACCACAAGACAGGTCCATT, -1.29.

In another assay the target is SIRT4. The assay is described as above. The conditions noted are these: shRNA.
With TTTTCTGACCTGTAGTCTGGTA, the sensor-assay potency score (higher = more potent) was -0.377.
The sequence TTTTGCTGACCTGAAAGTCAAC returned a sensor-assay potency score (higher = more potent) of -1.46.
Still for that read-out and setting: the figure for TTGAACGCAGGTTGGGACCTGA is 0.0552; for TTTCTGACCTGTAGTCTGGTAT it is -0.224.
Same read-out and setting: the figure for ATGTTCAGTATTGCAATCGGGA is -1.33.
The same measure, in the same setting: the figure for TATTGCAATCGGGAGCTTCTTC is -0.488; for TTGTGCACAAAATCAACCTTGT it is 0.469.
ATACCTGCAAGGATGATCCCAC showed a sensor-assay potency score (higher = more potent) of 0.445.
The same measure, in the same setting: the figure for TTTTTCTGACCTGTAGTCTGGT is 0.35; for TGTAACTCTTTGACCTTCTCAG it is 0.0606; for TTCTTTTACACGCTTGTGCACA it is -0.806.

Another assay has as its target SIRT7. The description is as above. Particulars: shRNA.
For TGAAGCAGTGTCCACACTCCAT, the sensor-assay potency score (higher = more potent) is -1.07.
As for TTCAATGTACATGTTCCCGTGG, the sensor-assay potency score (higher = more potent) worked out at 0.307.
Consider TAGACGACCAAGTATTTGGCGT, for which the sensor-assay potency score (higher = more potent) is -0.403.
The same measure, in the same setting: the figure for TAACGCTTCTCCCTTTCTGAAG is -1.56; for TTGGTCATGCACCAGAGGCGTG it is -1.42.
With TTCTTCACCAGCACGCAGGGGA, the sensor-assay potency score (higher = more potent) is -0.0799.
Same read-out and setting: to TTCTGCACAGCGACTTCCGACT belongs -1.07; to ATGACGTCATCACACTTCCCAT, -1.31; to TCCGTCACATCGAACACCCGCA, -0.639.
The same measure, in the same setting: the figure for TGGGTACTTCTTTAGAACCTTC is -0.762; for TTCTGAAGCAGTGTCCACACTC it is -0.449.
Still for that read-out and setting: the figure for TTCTTTAGAACCTTCAGGCTGG is 0.828.

A further assay concerns the target SIX1. The assay is described as above. The conditions noted are these: shRNA.
In the case of TTTCTATTTACAAGTGTCCCTA, the sensor-assay potency score (higher = more potent) is -0.676.
In turn, AACAACTCCAGAAACAAGCTGC returned a sensor-assay potency score (higher = more potent) of -0.198.
The same measure, in the same setting: the figure for TTGTTTTCGGTGTTCTCCCTTT is -0.196.
Still for that read-out and setting: the figure for TTCTTGTGCAGGTGGTCGCAGG is -1.02; for TACAAGTGTCCCTAGTCGCTGC it is 0.379; for TTTATGCGCAAACAACTCCAGA it is -1.43.
For ATATTTGTGAAAGTCCACCATT, the sensor-assay potency score (higher = more potent) was -0.953.
Still for that read-out and setting: to TTCTGAGCTGGACATGAGCGGC belongs -1.35; to TTAAGCTTGAGATCGCTGTTGG, 0.117; to TTCTCCTTGAAGCAGTAGCTGG, -1.4.
On the same count and under the same terms, the figure for TTCTATTTACAAGTGTCCCTAG is 0.0217.
Same read-out and setting: to TTGAGTACGCTCTCGTTCTTGT belongs -0.00831.

These data come from the OligoGym collection.
Note: reference of the scale not given here.
